Test results reported in PubChem BioAssay (Tox21).
Unmarked numbers belong to inactive results. Activity calls are given as the source filed them. Calls follow the shape of the dose curve; as a rule, active = well fitted curve in the direction sought with a large enough effect in the repeat runs; inconclusive = weak or mixed curves; inactive = flat fitted curve, though single readings scatter.

assay: qHTS assay to test for compound auto fluorescence at 590 nm (red) in HEK293 cell free culture (AID 720683); details: cell-free medium autofluorescence, Ex540/Em590 red; series mostly up to 91.3 µM
Excerpt: U.S. Tox21 Program National Center for Advancing Translational Sciences [NCATS] NIH Chemical Genomics Center [NCGC] U.S. Environmental Protection Agency [EPA] National Institutes of Environmental Health Sciences [NIEHS] National Toxicology Program [NTP] U.S. Food and Drug Administration [FDA] Tox21 Assay Overview: Compound auto fluorescence often interferes with screening of the compound library against various biological targets and signaling pathways. Some of these compounds may have fluorophoric properties. Such properties may interfere with the assay outputs resulting in false positives and/or negatives. To decrease such complications and ensure the compound activities are relevant in terms of biological response, the Tox21 10K compound library was screened for auto fluorescence. From the fluorophores used as reporter signals in our screening assays, the auto fluorescence equivalencies of compounds against three fluorophores have been evaluated: Triamterene, Fluorescein and Rose Bengal sodium for blue, green and red fluorescence, respectively. The fluorescence intensities were measured using Excitation/Emission wavelengths at 405/460nm, 485/535nm and 540/590nm for blue, green and red labels, respectively. This assay includes the red fluorescence data.
Tox21 Assay Protocol Summary: 5 uL of culture medium (DMEM containing 10% FBS) per well was dispensed into black wall/clear bottom 1536-well plates using a Multidrop Combi Dispenser (ThermoFisher Scientific, Waltham, MA). After 23 nL compound or DMSO vehicle was transferred into assay plate by a pintool work station (Kalypsys, San Diego, CA), fluorescence intensities in the assay plates were measured by an Envision (PerkinElmer, Shelton, CT) plate reader using three labels for measuring blue, green and red fluorescence at […] 460, 535 and 590nm respectively.
% is scaled to controls: 0 for no effect and ±100 for the full control effect.

Row | SMILES | outcome | fluorescence, % of fluorescent control
1 | NC(=O)Cn1c(=O)cc(CCN2CCN(c3nccc4sccc34)CC2)c2ccc(F)cc21 | inactive | –
2 | CCCC(=O)O[C@]1(C(=O)COC(=O)CC)CC[C@H]2[C@@H]3CCC4=CC(=O)CC[C@]4(C)[C@H]3[C@@H](O)C[C@@]21C | inactive | –
3 | CCNC(=O)N1CCN(CCCC(c2ccc(F)cc2)c2ccc(F)cc2)CC1 | inactive | –
4 | NC(=O)N(O)[C@@H]1C=C[C@H](Oc2cccc(Oc3ccc(F)cc3)c2)C1 | inactive | –
5 | CCc1c2c(nc3ccc(OC(=O)N4CCC(N5CCCCC5)CC4)cc13)-c1cc3c(c(=O)n1C2)COC(=O)[C@]3(O)CC | inactive | –
6 | O=C(Nc1ccccc1)Nc1ccccc1 | inactive | –
7 | CC(=O)OCC(=O)[C@H]1CC[C@H]2[C@@H]3CCC4=CC(=O)CC[C@]4(C)[C@H]3CC[C@]12C | inactive | –
8 | CCOC(=O)c1ccccc1OC | inactive | –
9 | O=C(N/N=C/c1ccc([N+](=O)[O-])o1)c1ccc(O)cc1 | – | -0.537% [at 18.6 µM]
10 | CCN(CC)CCNC(=O)c1ccc(NC(C)=O)cc1 | inactive | –
11 | CCOC(=O)OCC | inactive | –
12 | N#C/C(=C1/SC[C@@H](c2ccc(Cl)cc2Cl)S1)n1ccnc1 | inactive | –
13 | Cc1ccc(S)cc1 | inactive | –
14 | Fc1c(F)c(F)c(Br)c(F)c1F | inactive | –
15 | C[Si](NC1CCCCC1)(NC1CCCCC1)NC1CCCCC1 | inactive | –
16 | CCCCCCCC/C=C\CCCCCCCC(=O)OC(CO)CO | inactive | –
17 | Fc1ccccc1[C@@H](F)COC1CCC(Nc2ncnc3[nH]ncc23)CC1 (stereo not given in full) | inactive | –
18 | CC(CCO)CCc1ccccc1 (stereo not given) | inactive | –
19 | c1cc[c]([Bi]([c]2ccccc2)[c]2ccccc2)cc1 | inactive | –
20 | CO/N=C1\CN(c2nc3c(cc2F)c(=O)c(C(=O)O)cn3C2CC2)CC1CN (stereo not given) | inactive | –

Row | SMILES | outcome | fluorescence, % of fluorescent control
21 | C=CCCCCCCCCCCCCCCCC | – | -0.0981% [at 3.72 µM]
22 | CC(=O)[C@H]1CC[C@H]2[C@@H]3C[C@H](C)C4=CC(=O)CC[C@]4(C)[C@H]3[C@@H](O)C[C@]12C | – | -0.395% [at 18.6 µM]
23 | CCCCC/C(=C\c1ccccc1)CO | inactive | –
24 | COC(=O)[C@@H]1CC2=CC(=O)CC[C@]2(C)[C@@]23O[C@@H]2C[C@@]2(C)[C@@H](CC[C@@]24CCC(=O)O4)[C@H]13 | inactive | –
25 | CC(C)(CCl)c1ccccc1 | inactive | –
26 | CNC(=S)NC | inactive | –
27 | CC(C)(C)C(=O)O | inactive | –
28 | CC(=O)OCC(=O)[C@@]12OC(C)(C)O[C@@H]1C[C@H]1[C@@H]3C[C@H](F)C4=CC(=O)C=C[C@]4(C)[C@@]3(F)[C@@H](O)C[C@@]12C | – | 0.389% [at 18.6 µM]
29 | O=S(=O)(c1ccccc1)c1ccc(Cl)cc1 | inactive | –
30 | CC1(C)C(=O)N(Br)C(=O)N1Cl | inactive | –
31 | CCCCCCCCCCCC(=O)[O][Sn]([CH2]CCC)([CH2]CCC)[O]C(=O)CCCCCCCCCCC | inactive | –
32 | CCCCCCCC/C=C\CCCCCCCC(=O)OC | inactive | –
33 | COC(OC)(C(=O)c1ccccc1)c1ccccc1 | inactive | –
34 | CN(C)C(=O)Nc1ccc(Oc2ccc(Cl)cc2)cc1 | inactive | –
35 | Cc1c(C(=O)NN2CCCCC2)nn(-c2ccc(Cl)cc2Cl)c1-c1ccc(Cl)cc1 | inactive | –
36 | O=C(C(=O)c1ccccc1)c1ccccc1 | inactive | –
37 | CC1=CC(=O)CC(C)(C)C1(O)/C=C/C(C)=C\C(=O)O (stereo not given) | inactive | –
38 | CNCCCC1c2ccccc2C=Cc2ccccc21 | – | -0.009% [at 18.6 µM]
39 | COC(=O)CC(=O)C(C)(C)C | inactive | –
40 | COCCOC | inactive | –
